Compound activity deposited in PubChem by National Center for Advancing Translational Sciences (NCATS).
Pf Dd2 inh: blocks in vitro growth of P. falciparum Dd2 | P. falciparum Dd2 growth, SYBR Green, 72 h | Potency, µM (titrated, usually from 28.9 µM), actives largely listed as inhibitors | 4.3% of 120,000 active; active means well fitted inhibition curve with a large enough effect; further: nearly all actives have a fitted effect of over 65% in size
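Readout: SYBR Green fluorescence, 485 nm excitation, 535 nm emission, after ~16 h lysis at 37C. Before that, Dd2-infected red cells (2.5% hematocrit) grew 72 h with compound, 29 uM top final concentration.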
Large screens that a line does not name were inactive. The entries come from a sample that favours hits as a whole.

COc1cccc(CN2CCc3c(cc(C(=O)N4CCOCC4)n3C)C2)c1	none
COc1ccc(-c2nnc3n2CCN(C(=O)c2ccc(C)cc2)C3)cc1	none
Cc1ccn2c(Nc3ccc(C(C)C)cc3)c(-c3cccnc3)nc2c1	Pf Dd2 inh 11µM
COCCc1nncn1C1CCN(S(=O)(=O)c2ccc(Br)cc2)CC1	none
CCN(CC)C(=O)C1CCN(S(=O)(=O)c2c(C)noc2/C=C/c2cccc(OC)c2)CC1	none
COc1ccc(NC(=O)Cn2c(SCc3cc(C)ccc3C)nc3ccncc32)c(OC)c1OC	none
COc1ccc(NC(=O)c2c(OC)cc(=O)n3c2CCCC3)cc1	none
COc1cccc(CNC(=O)c2c[nH]c3ncccc23)c1	none
Cc1nc2cccnc2n1CC1CCCN(S(=O)(=O)c2ccc(F)c(F)c2)C1 (configuration not stated)	none
Cc1nnnn1CC(=O)Nc1nn(Cc2ccccc2)c2cccc(OC(C)C)c12	none
COc1ccc(NS(=O)(=O)c2ccc(N3CCCCS3(=O)=O)cc2)cc1Cl	none
CCN1CCN(CCCNC(=O)c2cnn(-c3ccc(OC)cc3)c2C2CCN(C(=O)OC(C)(C)C)CC2)CC1	none
CCN(CC)CCCNC(=O)Cc1ccc(NC(=O)N2CCCCc3ccccc32)cc1	none
CCOC(=O)C1CCCN(C(=O)Cn2ncc3c([nH]c4ccccc43)c2=O)C1 (configuration not stated)	none
COC(=O)c1ccc(Cn2c(SCC(=O)NCc3ccccc3)nc3ccccc32)cc1	none
COc1ccc(OC)c(CNC(=O)c2ccc(NC(=O)c3nsc4ccccc34)cc2)c1	none
Cc1ccc(C(=O)N2CCCN(S(C)(=O)=O)C(c3ccccc3)CC(=O)NCC2)s1 (configuration not stated)	none
O=C1NCCCCCCN(Cc2ccncc2)[C@@H]2CN(C(=O)c3cccnc3)CC[C@@H]12	none
COc1ccc(-c2ccnc(N[C@H]3CO[C@H]4[C@@H]3OC[C@@H]4NC(=O)NCc3ccccc3)n2)cc1	Pf Dd2 inh 5µM
COc1ccc(NC(=O)c2cc3n(n2)CC(c2ccc(Cl)cc2)OC3)cc1OC (configuration not stated)	none
COc1cc(CNc2ccc3[nH]c(=O)[nH]c3c2)ccc1OCc1ccc(F)cc1Cl	none
CCOc1cc(C(=O)N2CCc3c([nH]c4ccccc34)C2c2ccccc2)cc(OCC)c1OCC (configuration not stated)	Pf Dd2 inh 2µM
COc1cccc2sc(N(Cc3cccnc3)C(=O)Cc3ccccc3)nc12	none
CCOc1ccc(C(=O)Nc2ccc3nc(SCC(=O)N(C)c4ccccc4)sc3c2)cc1	Pf Dd2 inh 8.9µM
CC(=O)c1[nH]c(C)c(C(=O)NCc2ccc(Cl)cc2)c1C	none
O=S(=O)(NC[C@H]1COCc2nc3cc(F)ccc3n21)c1ccccc1	none
COc1ccc(-c2ccnc(N[C@H]3CO[C@H]4[C@@H]3OC[C@H]4OC(=O)Nc3cccc(OC)c3)n2)cc1	none
COc1ccc(NC(=O)C(C)Sc2cc(-c3ccccc3)nc(C)n2)cc1Cl (configuration not stated)	none
Cc1cc(C(=O)NCC(=O)N2CCCCCCNC(=O)CC2c2ccccc2)n(C)n1 (configuration not stated)	none
O=C(Cc1ccsc1)N1CCC2(CC1)CN(c1ccncn1)CC2CO (configuration not stated)	none
COCCNC(=O)CN1C(=O)c2cccnc2Oc2ccc(Cl)cc21	none
Cn1nc(C(=O)N2CCCCCCNC(=O)[C@@H]3CCCC[C@@H]32)c2ccccc21	Pf Dd2 inh 2.2µM
COc1ccc(CNC(=O)C(CC(C)C)N2Cc3ccccc3C2=O)cc1 (configuration not stated)	none
O=C(NCc1cccnc1)C1CCc2nnc(-c3ccc(Cl)cc3Cl)n21 (configuration not stated)	none
COc1ccc(-c2ccnc(N[C@H]3CO[C@H]4[C@@H]3OC[C@H]4OC(=O)Nc3cccc(C(C)=O)c3)n2)cc1	none
COc1ccc(C(=O)NCC(=O)N2CCCCCCNC(=O)CC2c2ccccc2)cc1F (configuration not stated)	none
O=C([C@H]1C[C@H](Oc2ccccc2)CN1C(=O)COc1ccccc1)N1CCOCC1	none
COc1ccc(C2Cn3nnc(C(=O)N4CCC(C(=O)NC5CCCCC5)CC4)c3CO2)cc1 (configuration not stated)	none
COc1ccccc1CNC(=O)c1ccc(CSc2nc3ccncc3n2Cc2ccccc2C)cc1	Pf Dd2 inh 7.08µM
CCn1c(=O)c2c(cc(C)n2C)n(CC(=O)Nc2ccccc2C)c1=O	none
CC(=O)c1ccc(NC(=O)Cn2c(-n3nc(C)cc3C)nc(C)cc2=O)cc1	none
Cc1ccc(NC(=O)C2CCN(C(=O)c3ncn4c3COC(c3ccccc3)C4)CC2)cc1 (configuration not stated)	none
Cc1c(Cl)cccc1-n1ncc(C(=O)NCCN2CCN(C)CC2)c1C1CCN(C(=O)OC(C)(C)C)CC1	Pf Dd2 inh 11µM
O=C(Cc1ccc(Cl)cc1)N1CCC(n2cc(-c3nc(-c4ccccc4)no3)nn2)C1 (configuration not stated)	none
CCc1ncc(-c2ccccc2)[nH]1	none
CCOc1ccc(NC(=O)C2CCCN(c3cnn(C)c(=O)c3)C2)cc1 (configuration not stated)	none
COc1ccc(CCC(=O)NC2CCN(c3cc(C(F)(F)F)nc(C)n3)CC2)cc1	none
O=C(O)CCSc1nnc(-c2ccc(Cl)cc2Cl)o1	none
COc1ccccc1-c1[nH]nc2ncc(C(=O)NCC3CC3)nc12	none
Cc1oc2ccc(O)c(CN3CCCC(C)C3)c2c1C(=O)Nc1ccccc1 (configuration not stated)	Pf Dd2 inh 0.89µM
